# According to PubChem BioAssay (NCATS):
# Unmarked numbers belong to inactive results. Calls follow the shape of the dose curve; as a rule, active = well fitted curve in the direction sought with a large enough effect; inconclusive = small, poorly fitted or top-dose-only effect, or another doubt; inactive = no such curve, though single readings can be large; an effect the other way counts as inactive or inconclusive. Residues, ends and D or L forms follow the SMILES beside them. *: point of attachment. Cbz = O=C(OCc1ccccc1)*
# Assay: qHTS for inhibitors of adenylyl cyclases using a fission yeast platform: a pilot screen against the NCATS LOPAC library (AID 1347410);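 also: plate controls were DMSO vehicle for no effect and DPI positive control for full effect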
# Details: S. pombe CHP2027, fbp1-GFP fluorescence, 18 h, yeast expressing mammalian AC9 and human GNAS; series mostly up to 57.5 µM; activity, positive = inhibition (GFP gain): at the top concentration
# Method in brief: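 GFP from fbp1-GFP reporter, read by Acumen laser cytometry, indicates AC inhibition in fission yeast expressing AC9, GNAS and PDE4D2. Cells grown 18 h in the dark at 30C with compounds, final up to 57 uM.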
row,SMILES,"activity, positive = inhibition (GFP gain)"
1,NC1C=CC=C(C(=O)O)C1 (stereo unspecified),-0.438%
2,N[C@@H](CS(=O)O)C(=O)O,-0.438%
3,Cc1nc(N=Nc2ccc(S(=O)(=O)O)cc2S(=O)(=O)O)c(COP(=O)(O)O)c(C=O)c1O,-0.438%
4,COc1cccc(OC)c1OCCNCC1CSc2ccccc2O1 (stereo unspecified),-0.438%
5,C[C@H]1CC2C3CCC4=CC(=O)C=C[C@]4(C)[C@@]3(Cl)[C@@H](O)C[C@]2(C)[C@@]1(O)C(=O)CO (stereo partly specified),-0.438%
6,O=C(O)c1ccccc1Nc1ccccc1,0.601%
7,O=C(O)CCC(=O)N1CCCC1C(=O)O (stereo unspecified),0.346%
8,COc1cc(CNC(=O)CCCCCCC(C)C)ccc1O,-0.438%
9,O=C(O)Cc1ccc(O)c(O)c1,-0.438%
10,Nn1nnc2ccccc21,0.123%
11,COc1cc(/C=C(\C#N)C(=O)c2ccc(O)c(O)c2)cc(I)c1O,1.04%
12,O=C(O)Cc1c[nH]c2ccc(O)cc12,-0.438%
13,CCCC(=O)NCCc1c2n(c3ccc(OC)cc13)CCCc1ccccc1-2,-0.438%
14,Oc1ccc(Cn2cc[nH]c2=S)cc1,-0.137%
15,CCCc1c(OCCCOc2ccc(OCC(=O)O)cc2)ccc(C(C)=O)c1O,0.206%
16,NCCC1CCCC(CCN)N1 (stereo unspecified),-0.438%
17,c1ccc2nc(C3=NCCN3)ccc2c1,0.141%
18,N#CC(C#N)=C(N)/C(C#N)=C/c1ccc(O)cc1,0.253%

# Assay: Validation qHTS assay for inhibitors of Activation Induced Cytidine Deaminase (AID): UDG Counterscreen signal (AID 1347427); also: 0% is about no effect
# Details: biochemical UDG counterscreen, fluorescence signal; series mostly up to 115 µM; activity, negative = inhibition: at the top concentration
# Method in brief: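 Fluorescence at 560 nm excitation, 665 nm emission reports UDG signal after 250 mM NaOH (2x) addition and 30 min. Enzymes (AID 1 uM, UDG 2 U/mL, at 4/3x) preincubated 10 min with compound, then 4 h with 4x 250 nM DJC20/DJC23 substrate at room temperature.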
row,SMILES,"activity, negative = inhibition"
1,Cc1ccc2c(c1)C(N1CCN(C)CC1)=Nc1cccnc1N2,6.43%
2,NS(=O)(=O)c1cccc2c1c([N+](=O)[O-])cc1nc(O)c(O)nc12,6.35%
3,CC(/C=C/c1cccc(Oc2ccc(F)cc2)c1)N(O)C(N)=O (stereo unspecified),9.48%
4,NC(C(=O)N[C@@H]1C(=O)N2C(C(=O)O)=C(Cl)CS[C@H]12)c1ccccc1 (stereo partly specified),12.4%
5,O=C1C2C=CC=CC2=NC(=S)N1CCN1CCC(=C(c2ccc(F)cc2)c2ccc(F)cc2)CC1 (stereo unspecified),1.85%
6,CCCCCCC(=O)OC1CC(C)(C)NC(C)(C)C1,5.26%
7,CC(=O)NCCc1c[nH]c2ccc(O)cc12,9.63%
8,COC(=O)[C@H](NC(=O)c1cc(-c2ccccc2)nc2ccccc12)c1ccccc1,9.52%
9,Oc1cc(O)c2c(c1)O[C@H](c1ccc(O)c(O)c1)[C@@H](O)C2,10.4%
10,O=C(O)c1cc2cc(F)ccc2[nH]1,-0.653%
11,NC1CCN(O)C1=O (stereo unspecified),12.6%
12,C=C(C)C1CC=C(C(=O)O)CC1 (stereo unspecified),6.5%
13,Cn1cc(C(F)(F)F)nc1-c1ccc(OCC(O)CNCCOc2ccc(O)c(C(N)=O)c2)cc1 (stereo unspecified),10.5%
14,COc1ccc(CCn2nnnc2C2(c3ccc(C)cc3)CC2)cc1,4.69%
15,CC(C)[C@H](NC(=O)OCc1ccccc1)C(=O)N[C@H](C=O)Cc1ccccc1 (Cbz-Val-Phe-aldehyde),10.1%
16,O=c1ccc2c(OCCCCc3ccccc3)c3ccoc3cc2o1,8.41%
17,OCC1NCC(O)C(O)C1O (stereo unspecified),12.3%
18,N[C@@H](CCCC(=O)O)C(=O)O,14.4%
19,NC(N)=NC(N)=Nc1ccccc1,12.4%

row,SMILES,"activity, negative = inhibition"
1,CC1=C(/C=C/C(C)=C/C=C/C(C)=C\C(=O)O)C(C)(C)CCC1,6.75%
2,NC1C=CC=C(C(=O)O)C1 (stereo unspecified),9.02%
3,N[C@@H](CS(=O)O)C(=O)O,13.1%
4,Cc1nc(N=Nc2ccc(S(=O)(=O)O)cc2S(=O)(=O)O)c(COP(=O)(O)O)c(C=O)c1O,4.82%
5,COc1cccc(OC)c1OCCNCC1CSc2ccccc2O1 (stereo unspecified),-0.0656%
6,C[C@H]1CC2C3CCC4=CC(=O)C=C[C@]4(C)[C@@]3(Cl)[C@@H](O)C[C@]2(C)[C@@]1(O)C(=O)CO (stereo partly specified),-0.377%
7,O=C(O)c1ccccc1Nc1ccccc1,9.85%
8,O=C(O)CCC(=O)N1CCCC1C(=O)O (stereo unspecified),-2.83%
9,COc1cc(CNC(=O)CCCCCCC(C)C)ccc1O,1.27%
10,O=C(O)Cc1ccc(O)c(O)c1,5.04%
11,Nn1nnc2ccccc21,14.8%
12,COc1cc(/C=C(\C#N)C(=O)c2ccc(O)c(O)c2)cc(I)c1O,4.57%
13,O=C(O)Cc1c[nH]c2ccc(O)cc12,-2.7%
14,CCCC(=O)NCCc1c2n(c3ccc(OC)cc13)CCCc1ccccc1-2,-3.49%
15,Oc1ccc(Cn2cc[nH]c2=S)cc1,15.4%
16,CCCc1c(OCCCOc2ccc(OCC(=O)O)cc2)ccc(C(C)=O)c1O,12.7%
17,NCCC1CCCC(CCN)N1 (stereo unspecified),7.66%
18,c1ccc2nc(C3=NCCN3)ccc2c1,10.7%
19,N#CC(C#N)=C(N)/C(C#N)=C/c1ccc(O)cc1,11.3%
